Screening data as filed in PubChem.
RORg inh: qHTS for inhibitors of ROR gamma transcriptional activity; Nuclear receptor ROR-gamma (Mus musculus), P51450; Drosophila S2 Gal4-RORgamma UAS-luciferase reporter, 20 h; Potency, µM (doses to about 53.6 µM), without a hit: top-dose activity change, negative = inhibition, usual class: inhibitors; 310,000 tested, 5.4% active; AID 2551, 2010; note: % is set by controls: 0 for no effect and ±100 for the full control effect; nearly all actives have a fitted effect of over 60% in size
Target sequence (P51450 whole entry, looked up, the tested form may be a part): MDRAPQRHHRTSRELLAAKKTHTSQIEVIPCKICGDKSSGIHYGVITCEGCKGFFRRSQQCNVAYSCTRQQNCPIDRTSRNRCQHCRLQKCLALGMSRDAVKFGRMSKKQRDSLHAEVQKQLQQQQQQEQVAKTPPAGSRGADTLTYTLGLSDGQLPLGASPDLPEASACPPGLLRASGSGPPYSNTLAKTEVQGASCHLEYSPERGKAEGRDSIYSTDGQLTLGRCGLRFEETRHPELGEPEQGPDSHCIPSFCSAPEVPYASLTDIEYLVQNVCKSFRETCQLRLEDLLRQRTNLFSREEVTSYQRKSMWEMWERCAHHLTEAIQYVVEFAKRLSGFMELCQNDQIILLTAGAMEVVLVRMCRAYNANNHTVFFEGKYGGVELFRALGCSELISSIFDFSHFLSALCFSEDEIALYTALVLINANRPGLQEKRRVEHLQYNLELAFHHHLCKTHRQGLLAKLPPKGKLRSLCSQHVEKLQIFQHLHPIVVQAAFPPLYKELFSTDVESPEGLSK
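Read-out: Photinus luciferase luminescence; inhibitors lower reporter signal. Insect Schneider cells with Gal4-ROR gamma fusion under metallothionein promoter, UAS reporter; 700 uM final copper sulfate induction, 20 hr, ambient temperature.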
SW480 rerep: A quantitative high throughput screen for small molecules that induce DNA re-replication in SW480 colon adenocarcinoma cells; SW480 DNA re-replication, Hoechst DNA content imaging, 48 h; Potency, µM (doses to about 46.1 µM), without a hit: at the highest dose re-replication activation, most hits filed as activators; 340,000 tested, 1.8% active; AID 624297, 2012; note: % of control where 0% means no effect; nearly all actives have a fitted effect of over 55% in size
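Cells (250 per well) received 23 nL compound or DMSO by pin tool and were kept 48 hr at 37 C, 5% CO2. Nuclei were then stained with Hoechst for 40 min and scanned for DNA content.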
KB-V1 MDR tox: qHTS assay for MDR1-selective chemotherapeutics: Primary screen using the drug-selected MDR subline cells KB-V1 | KB-V1 MDR cells viability, CellTiter-Glo, 72 h | Potency, µM (series often up to 46.1 µM), hits mostly cytotoxic | 400,000 tested, 3.4% active | AID 1347076, 2019; note: % is set by controls: 0 for no effect and ±100 for the full control effect; nearly all actives have a fitted effect of over 60% in size
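qHTS viability screen in drug-selected KB-V1 MDR cells: 72 h compound treatment at 37 degrees C, ATP luminescence end point.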
KB-3-1 tox: qHTS assay for MDR1-selective chemotherapeutics: Primary screen using the parental adenocarcinoma cell KB-3-1; KB-3-1 viability, CellTiter-Glo ATP luminescence, 72 h; 400,000 tested, 1.4% active; Potency, µM (highest dose often 46.1 µM), actives largely listed as cytotoxic; note: % is set by controls: 0 for no effect and ±100 for the full control effect; nearly all actives have a fitted effect of over 60% in size
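Cytotoxicity in the drug-sensitive parental line KB-3-1 was scored as loss of CellTiter-Glo luminescence following 72 h incubation with compound. Values come from curve fitting of normalized concentration-response data.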
VP16 counter: VP16 counterscreen qHTS for inhibitors of ROR gamma transcriptional activity. 310,000 tested, 3.5% active. Drosophila S2 Gal4-VP16 UAS-luciferase, luminescence, 20 h. Potency, µM (top dose mostly 53.6 µM), for inactives: at the highest dose activity, negative = inhibition, most hits filed as inhibitors. AID 2546, 2010;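 note: Gal4-VP16 expression switched on by copper sulfate through the metallothionein promoter; % is set by controls: 0 for no effect and ±100 for the full control effect; nearly all actives have a fitted effect of over 50% in size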
MCF10A rereplic: A quantitative high throughput screen for small molecules that induce DNA re-replication in MCF 10a normal breast cells | MCF 10A DNA re-replication, Hoechst nuclear intensity, 48 h | Potency, µM (doses to about 46.1 µM), for inactives: at the top dose activity, positive = re-replication, actives largely listed as activators | 350,000 tested, 2.9% active | AID 624296, 2012; note: % of control where 0% means no effect; nearly all actives have a fitted effect of over 50% in size
* marks the source's active call; other numbers are inactive results; i = inactive; ? = inconclusive; / = no result shown; [ ] = dose if it differs, or a comment. This is a sample that favours compounds with a hit; in the whole collection about 10% have one here. Calls come from the whole dose curve; as a rule, active = well fitted curve in the direction sought with a large enough effect; inconclusive = small, poorly fitted or top-dose-only effect, or another doubt; inactive = no such curve, though single readings can be large; an effect the other way counts as inactive or inconclusive. Potency is the fitted concentration of half-maximal effect.

SMILES	RORg inh	SW480 rerep	KB-V1 MDR tox	KB-3-1 tox	VP16 counter	MCF10A rereplic
Cc1cc(O)c(N=Cc2cc3c(cc2[N+](=O)[O-])OCO3)cc1C	/	?	i	i	/	16.4µM*
CCN(CC)c1ccc(NC(=O)c2ccccc2)cc1S(=O)(=O)Nc1ccccc1OC	7.1%	5.6%	14.6µM*	i	-8.1%	11.3%
O=C(c1ccccc1-c1nc(-c2ccccc2)no1)N1CCOCC1	3.1%	-14.4%	11.6µM*	i	5.2%	7.1%
COc1ccc(C)cc1S(=O)(=O)n1cnc(C)c1	4.3%[1.91 µM]	-24.2%	i	i	6.7%	-1.6%
CC(=O)c1ccc(NS(=O)(=O)c2ccc(-c3cnc(C4CC4)o3)cc2)cc1	16.3%	-2.2%	?	i	-2.5%	14.8%
C/C(CC(=O)Nc1cc(Cl)ccc1Cl)=N\NC(N)=S	5.62µM*	0.5%	i	?	20µM*	5.0%
O=S1(=O)N=C(Nc2nncs2)c2ccccc21	?	-5.6%	i	i	10µM*	19.7%
Cc1cc(C)n(-c2nc3c(c(=O)[nH]c(=O)n3C)n2CC(O)COc2ccc(Cl)cc2Cl)n1 (stereo unspecified)	?	?	?	2.06µM*	-7.0%	?
COC(=O)C1=C(C)NC(=S)NC1c1sccc1C (stereo unspecified)	15.8µM*	6.8%	i	i	-9.6%	-6.6%
CC(C)CO/N=C1/[C@H]2O[C@@H]2[C@@H](O)[C@H]2[C@H]1CCn1c(=O)n(Cc3cc4c(cc3Cl)OCO4)c(=O)n12	17.1%[10 µM]	/	/	/	-6.5%[10 µM]	/
Cc1ccc(Cn2c(C)c(C(=O)NCc3cccs3)sc2=O)cc1	/	/	?	i	/	/
O=C(c1cccc(F)c1)N(Cc1nc2ccccc2c(=O)[nH]1)C1CCCC1	6.31µM*	-4.4%	?	i	?	5.6%
N#C/C(=C\c1cccc(NC(=O)c2ccccc2Cl)c1)C(=O)NCCc1ccccc1	?	18.4µM*	i	?	?	?
COc1ccc(COCC(O)CN(Cc2ccco2)Cc2ccccc2O)cc1 (stereo unspecified)	9.9%	2.4%	20.6µM*	i	1.1%	7.1%
COC(=O)c1c(NC(=S)Nc2ccccc2Cl)sc(C)c1C	2.82µM*	?	i	i	6.31µM*	26.4%
FC(F)(F)c1cccc(-c2noc(-c3cc(-c4ccccc4)c(C(F)(F)F)s3)n2)c1	11.4%	/	/	/	1.0%	/
Cc1c(C)c2ccc(OCC(=O)Nc3ccc(S(N)(=O)=O)cc3)c(C)c2oc1=O	-6.6%	-1.0%	i	i	-6.5%	18.4µM*
COC(CNC(=O)C1CCCN(S(=O)(=O)c2c(C)noc2/C=C/c2cccs2)C1)OC (stereo unspecified)	25.3%	-14.2%	i	i	6.7%	3.66µM*
CCOc1ccc(/C=C/C(=O)c2cc(Br)ccc(=O)c2O)cc1	?	?	10.3µM*	?	22.4µM*	9.2µM*
O=C(O)c1ccc2c(c1)SC1=NS(=O)(=O)CCN12	-6.6%	-22.7%	?	i	-3.6%	10.5%
Cc1nn(Cc2ccccc2)c(Cl)c1C(=O)OCc1nnc(-c2ccc(Cl)cc2)o1	9.1%	-5.5%	i	i	14.2%	15.3%
O=C(N/N=C/c1ccncc1)c1sc2ccccc2c1Cl	?	-2.5%	i	i	?	0.1%
N#Cc1cccc(-c2nccc(NCc3cccnc3)n2)c1	?	/	/	/	-20.6%	/
CC1=C(C(=O)Nc2ccccc2)C(c2ccncc2)n2nc(SCc3ccccc3)nc2N1 (stereo unspecified)	/	/	?	i	/	/
O=C1CCCN1CCCNc1nc(NCc2cccs2)nc2ccsc12	/	/	i	i	/	/
SMILES	RORg inh	SW480 rerep	KB-V1 MDR tox	KB-3-1 tox	VP16 counter	MCF10A rereplic
CCN1CCN(Cc2ccc(NC(=O)c3cc(NC(=O)c4cc(C)on4)cc(OC)c3)cc2C(F)(F)F)CC1	?	?	?	?	-23.2%	12.6%
CCSc1ncc(Cl)c(C(=O)N(Cc2ccccc2Cl)C2CCS(=O)(=O)C2)n1 (stereo unspecified)	/	/	i	i	/	/
CN(C)c1nc(NC(C)(C)C)nc(SCC(=O)Nc2ccccc2)n1	27.8%	-2.9%	8.2µM*	i	-4.5%	0.6%
CC(=O)Nc1ccc(/C=C/c2ccncc2)cc1	/	/	i	?	/	/
Cc1cc(-c2nnc(SCC(=O)Nc3nc(-c4ccccc4)cs3)o2)no1	14.1µM*	25.2%	?	i	-10.2%	-0.1%
S=c1[nH]nc(C2CCCCC2)n1/N=C/C(Cl)=C\c1ccccc1	2µM*	/	?	i	5.62µM*	?
O=C1C(C2=NC(C(=O)O)C3C(=O)N(c4ccccc4)C(=O)C23)=C(O)c2ccccc21 (stereo unspecified)	11.2µM*	-0.2%	i	i	12.6µM*	4.4%
CCOc1ccc(CCNc2ncnc3onc(C)c23)cc1OCC	/	/	i	2.59µM*	/	/
Cc1noc2ncnc(NCCc3ccccc3)c12	/	/	i	?	/	/
COc1ccc(C(=O)Nc2ccc(NC(C)=O)cc2)cc1S(=O)(=O)N1CCCCC1C (stereo unspecified)	/	-15.6%	i	i	/	6.8%
Cc1sc2ncn(CC(=O)N(C)c3ccc(C(C)C)cc3)c(=O)c2c1S(=O)(=O)N1CCC(C)CC1	/	/	i	i	/	/
CC1CCc2nc(NC(=O)c3ccco3)sc2C1 (stereo unspecified)	2.51µM*	-3.6%	?	i	3.98µM*	2.0%
CCN(CC)c1ccc(/C=N\NC(=O)c2cccc3cc[nH]c23)cc1	7.08µM*	23.1µM*	13µM*	23.1µM*	17.8µM*	14.6µM*
CCN(CC)c1ccc(C(=O)N/N=C(\C)c2ccc(O)cc2)cc1	-32.5%	-4.2%	i	13µM*	-5.9%	8.2µM*
CCN1/C(=C/C=C/c2oc3ccc(-c4ccccc4)cc3[n+]2CC)Oc2ccc(-c3ccccc3)cc21	12.6µM*	?	14.6µM*	9.2µM*	0.355µM*	-9.0%
NC(=O)c1nc(Nc2ccccc2)sc1NC(=O)c1ccccc1Br	/	/	i	i	/	/
COc1ccc(NC(=S)NC(NC(=O)C(C)C)C(Cl)(Cl)Cl)c([N+](=O)[O-])c1 (stereo unspecified)	17.8µM*	?	i	i	?	10.9%
CC(=O)c1cccc(NC(=O)C2Cc3c(-c4cccc(C(N)=O)c4)ccnc3O2)c1 (stereo unspecified)	/	/	i	i	/	/
Cc1ccc(C(=O)CCNc2ccccc2)o1	-35.0%	?	i	i	19.8%	7.08µM*
OC(c1nc2ccccc2[nH]1)C(O)c1nc2ccccc2[nH]1 (stereo unspecified)	9.5%	-6.3%	i	i	0.7%	-1.2%
Cc1ccc(C(=O)N2N=C(c3ccc(Br)cc3)CC2c2ccccc2O)cc1 (stereo unspecified)	35.7%	10.1%	?	?	?	18.4µM*
O=C(NC1CCCCC1)N1CCCC1	-22.2%	-5.1%	i	i	-12.0%	-3.5%
CCOC(=O)C1=C(O)C(=O)NC(c2ccccc2)=C(OC2CCCCC2)C1	6.6%	-1.3%	14.6µM*	?	2.8%	3.2%
COc1cccc(C(NC(C)=O)c2nc(-c3cccc4cccnc34)cs2)c1 (stereo unspecified)	/	/	i	i	/	/
